Values joined by “and” are separate entries in the source; they are usually repeats but may differ in a detail not shown here. Equal values may be shown once. Records with an inconclusive call do not appear. Some structures have more than one record in an assay (separate samples or runs), and their calls can disagree. Active and inactive are the calls of the source. Unless noted, calls follow the shape of the dose curve; as a rule, active = well fitted curve in the direction sought with a large enough effect in the repeat runs; inconclusive = weak or mixed curves; inactive = no such curve, though single readings can be large; an effect the other way counts as inactive or inconclusive.
Columns and labels:
[1] = qHTS assay to identify small molecule antagonists of the estrogen receptor alpha (ER-alpha) signaling pathway using the BG1 cell line in the presence of 0.1 nM 17-beta-estradiol - cell viability counter screen (AID 1259241); also: nearly all actives have a fitted effect of over 40% in size; also: potency is read from the fitted curve at half-maximal effect
Procedure, shortened: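 Measures cytotoxicity alongside the ER-alpha antagonist readout: VM7Luc4E2 cells, charcoal-stripped serum, 0.1 nM 17beta-estradiol final, 22 hr compound incubation at 37C, CellTiter-Fluor fluorescence.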

[2] = qHTS assay to identify small molecule antagonists of the androgen receptor (AR) signaling pathway using the MDA cell line in the presence of 0.5 nM R1881 - cell viability counter screen (AID 1259242); also: nearly all actives have a fitted effect of over 45% in size; also: potency is read from the fitted curve at half-maximal effect
Procedure, shortened: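 Live-cell protease activity was measured by CellTiter-Fluor fluorescence after 30 min. Before that, MDA-kb2 MMTV-luciferase cells had 16 hr at 37C without CO2, exposed to test compounds and 0.5 nM R1881 final.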

[3] = qHTS assay to identify small molecule HDAC inhibitors (AID 1259364); also: nearly all actives have a fitted effect of over 45% in size; also: potency is read from the fitted curve at half-maximal effect; as to activity change, negative = inhibition: top concentration of the series differs between compounds
Procedure, shortened: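 Luminescence read after 30 min room-temperature HDAC-Glo incubation measures cellular class I/II HDAC activity. Compounds were applied for 2 hr at 37 C to HCT-116 wild-type cells seeded the day before.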

[4] = qHTS assay to identify small molecule HDAC inhibitors - cell viability counter screen (AID 1259365); also: nearly all actives have a fitted effect of over 50% in size; also: potency is read from the fitted curve at half-maximal effect; as to activity change, negative = cytotoxicity: series mostly up to about 92 µM
Procedure, shortened: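 Following a 2hr exposure of overnight-plated wild-type HCT-116 cells to DMSO-delivered compounds, CellTiter-Glo was added and luminescence recorded after 30min at room temperature.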

[5] = qHTS assay to identify small molecule agonists of the sonic hedgehog signaling (Shh) pathway - cell viability counter screen (AID 1259366); also: nearly all actives have a fitted effect of over 50% in size; also: potency is read from the fitted curve at half-maximal effect
Procedure, shortened: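 After a 4hr attachment at 37C, NIH/3T3 cells bearing an integrated Gli1-driven luciferase reporter were dosed with compounds. Treatment lasted 24hr, with the final hour including CellTiter-Fluor for a fluorescence viability measurement.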

[6] = qHTS assay to identify small molecule antagonists of the sonic hedgehog signaling (Shh) pathway - cell viability counter screen (AID 1259367); also: nearly all actives have a fitted effect of over 55% in size; also: potency is read from the fitted curve at half-maximal effect
Procedure, shortened: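 Tox21 library chemicals were tested on a Gli1-Luc NIH/3T3 clone (2,000 cells/well) stimulated by conditioned medium; viability was quantified as fluorescence from CellTiter-Fluor reagent added at 23 hr.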

[7] = qHTS assay to identify small molecule agonists of the sonic hedgehog signaling (Shh) pathway (AID 1259368; calls by dose curve;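 also: NIH/3T3-derived 3T3Gli1-Luc cells carrying a stable Gli1-driven firefly luciferase reporter; series mostly up to about 92 µM; nearly all actives have a fitted effect of over 15% in size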)
Procedure, shortened: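 Luminescence was read after 30 min at room temperature with luciferase reagent. Before that, 3T3Gli1-Luc cells (NIH/3T3 clone, stable Gli1-Luc reporter; 2,000/well) were exposed to compounds for 24 hr at 37C, 5% CO2, compounds being added 4 hr post-plating.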

[8] = qHTS assay to identify small molecule antagonists of the sonic hedgehog signaling (Shh) pathway (AID 1259369; calls by dose curve; also: nearly all actives have a fitted effect of over 45% in size; also: potency is read from the fitted curve at half-maximal effect)
Procedure, shortened: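 Antagonist mode: compound added to 3T3 Gli1-Luc cells followed by conditioned-medium stimulation, 24 h at 37 C, 5% CO2. Inhibition taken as loss of Gli1-driven luciferase luminescence.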

[9] = target: Estrogen receptor beta (Homo sapiens) (UniProt Q92731); assay: qHTS assay to identify small molecule agonists of the estrogen receptor beta (ER-beta) signaling pathway (AID 1259377; active = well fitted activation curve with a large enough effect in the signal ratio in the repeat runs, not every such curve was filed as active; the % refers to the signal ratio)
Procedure, shortened: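 In HEK293T cells bearing a UAS-beta-lactamase reporter under ER-beta control, DMSO-delivered compounds were incubated for 16 hr at 37C. Activity was detected as fluorescence 2 hours after LiveBLAzer B/G FRET substrate addition.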

[10] = target: Estrogen receptor beta (Homo sapiens) (UniProt Q92731); assay: qHTS assay to identify small molecule antagonists of the estrogen receptor beta (ER-beta) signaling pathway (AID 1259378; active = well fitted inhibition curve with a large enough effect in the signal ratio in the repeat runs, not every such curve was filed as active; the % refers to the signal ratio)
Procedure, shortened: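 ER-beta-UAS-bla HEK293T cells in 2% charcoal-stripped FBS medium treated with compound plus 1nM final 17-beta-estradiol for 16 hr at 37C. Beta-lactamase reporter read by FRET substrate fluorescence after 2 hours at room temperature.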

[11] = qHTS assay to identify small molecule agonists of the androgen receptor (AR) signaling pathway in the presence of an antagonist - cell viability counter screen (AID 1259379); also: nearly all actives have a fitted effect of over 25% in size; also: potency is read from the fitted curve at half-maximal effect;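 as to activity change, negative = cytotoxicity: MDA-kb2 human breast cancer cells carrying an MMTV luciferase reporter; series mostly up to about 92 µM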
Procedure, shortened: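 Cytotoxicity counter-screen run in the same wells as the nilutamide-challenged (3.0 µM final) AR agonist assay in MDA-kb2 cells. Compounds tested at 15 concentrations for 16 h, 37 °C without CO2; CellTiter-Fluor fluorescence read.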

[12] = qHTS assay to identify small molecule agonists of the estrogen receptor beta (ER-beta) signaling pathway - cell viability counter screen (AID 1259380); also: nearly all actives have a fitted effect of over 30% in size; also: potency is read from the fitted curve at half-maximal effect
Procedure, shortened: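 Cell viability counter screen: CellTiter-Glo luminescence (30 min, room temperature) measured in the same wells as the beta-lactamase readout, after 16 hr compound exposure at 37C of ER-beta-bla HEK293T cells in 2% charcoal-stripped FBS medium.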

[13] = qHTS assay to identify small molecule antagonists of the estrogen receptor beta (ER-beta) signaling pathway - cell viability counter screen (AID 1259382); also: nearly all actives have a fitted effect of over 55% in size; also: potency is read from the fitted curve at half-maximal effect; as to activity change, negative = cytotoxicity: series mostly up to about 92 µM
Procedure, shortened: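 Cytotoxicity was measured in the same wells by CellTiter-Glo luminescence after 30 min at room temperature. Cells were ER-beta-bla HEK293T in charcoal-stripped serum, given compound together with 1 nM E2 and incubated 16 h at 37C.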

[14] = qHTS assay to identify small molecule agonists or antagonists of the thyroid stimulating hormone receptor (TSHR) signaling pathway - wild type cell line counter screen (AID 1259384; calls by dose curve)
Procedure, shortened: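 Wild-type Hek293 cells, 800/well, 18 h at 37C, then compound with Ro20-1724 for 30 min RT. cAMP by HTRF (cAMP-d2/anti-cAMP cryptate), 1 h RT, fluorescence read. 15 concentrations, triplicates.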

[15] = target: Thyrotropin receptor (Homo sapiens) (UniProt P16473); assay: qHTS assay to identify small molecule antagonists of the thyroid stimulating hormone receptor (TSHR) signaling pathway (AID 1259385; calls by dose curve; also: nearly all actives have a fitted effect of over 20% in size; also: potency is read from the fitted curve at half-maximal effect)
Procedure, shortened: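 TSHR-HEK293 cells (800/well) plated 18 h, then compounds with Ro20-1724 and TSH at 1.5 ng/mL final, 30 min at room temperature. cAMP quantified by HTRF (cAMP-d2/anti-cAMP-cryptate, 1 h); 15 concentrations in triplicate.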

[16] = target: Estrogen receptor (Homo sapiens) (UniProt P03372); assay: qHTS assay to identify small molecule antagonists of the estrogen receptor alpha (ER-alpha) signaling pathway using the BG1 cell line in the presence of 0.1 nM 17-beta-estradiol (AID 1259244); also: nearly all actives have a fitted effect of over 50% in size; also: potency is read from the fitted curve at half-maximal effect
Procedure, shortened: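 Luciferase luminescence (ONE-Glo, 30 min at room temperature) was read after 22 hr at 37C exposure to compounds plus 17beta-estradiol at 0.1 nM final. Cells were VM7Luc4E2 with endogenous ER-alpha and an ERE-driven luciferase, pre-cultured 5 days in hormone-depleted medium.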

[17] = target: Estrogen receptor (Homo sapiens) (UniProt P03372); assay: qHTS assay to identify small molecule agonists of the estrogen receptor alpha (ER-alpha) signaling pathway in the presence of an antagonist (AID 1259383; calls by dose curve; also: top concentration of the series differs between compounds; nearly all actives have a fitted effect of over 15% in size)
Procedure, shortened: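 Agonist-mode confirmation run in the presence of 10.0nM (final) ICI-182,780 antagonist. The reporter was ERE-driven luciferase in VM7Luc4E2 cells, grown in charcoal-stripped serum. Cells were exposed to 15-concentration compound series for 22hr, then ONE-Glo luminescence was read.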

[18] = qHTS assay to identify small molecule phospholipidosis (PLD) inducers (AID 1259344; active = well fitted curve in the direction sought with a large enough effect; an effect the other way counts as inactive or inconclusive)
Procedure, shortened: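 Image-based: LipidTOX Red pit count/intensity per well and per cell; HepG2, 24 h compound at 37 C, PFA fixation, Hoechst counterstain.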
% is scaled to controls: 0 for no effect and ±100 for the full control effect.

Chain of Estrogen receptor (Homo sapiens) (P03372 whole entry, looked up): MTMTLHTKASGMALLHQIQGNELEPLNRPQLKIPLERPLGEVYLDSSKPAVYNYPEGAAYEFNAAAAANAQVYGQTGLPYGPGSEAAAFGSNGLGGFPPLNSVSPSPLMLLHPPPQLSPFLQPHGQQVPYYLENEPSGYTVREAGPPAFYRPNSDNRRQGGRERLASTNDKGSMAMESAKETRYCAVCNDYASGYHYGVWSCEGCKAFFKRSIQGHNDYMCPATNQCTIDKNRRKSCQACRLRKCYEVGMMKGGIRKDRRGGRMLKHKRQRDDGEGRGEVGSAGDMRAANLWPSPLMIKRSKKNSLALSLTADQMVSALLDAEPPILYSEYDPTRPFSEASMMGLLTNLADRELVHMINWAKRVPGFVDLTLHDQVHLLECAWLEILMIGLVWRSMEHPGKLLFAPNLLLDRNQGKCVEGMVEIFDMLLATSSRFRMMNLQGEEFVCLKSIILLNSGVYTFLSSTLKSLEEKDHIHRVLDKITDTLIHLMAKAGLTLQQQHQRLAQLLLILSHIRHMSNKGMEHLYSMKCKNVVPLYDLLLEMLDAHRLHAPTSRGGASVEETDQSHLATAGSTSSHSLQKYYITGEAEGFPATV
Chain of Estrogen receptor beta (Homo sapiens) (Q92731 whole entry, looked up): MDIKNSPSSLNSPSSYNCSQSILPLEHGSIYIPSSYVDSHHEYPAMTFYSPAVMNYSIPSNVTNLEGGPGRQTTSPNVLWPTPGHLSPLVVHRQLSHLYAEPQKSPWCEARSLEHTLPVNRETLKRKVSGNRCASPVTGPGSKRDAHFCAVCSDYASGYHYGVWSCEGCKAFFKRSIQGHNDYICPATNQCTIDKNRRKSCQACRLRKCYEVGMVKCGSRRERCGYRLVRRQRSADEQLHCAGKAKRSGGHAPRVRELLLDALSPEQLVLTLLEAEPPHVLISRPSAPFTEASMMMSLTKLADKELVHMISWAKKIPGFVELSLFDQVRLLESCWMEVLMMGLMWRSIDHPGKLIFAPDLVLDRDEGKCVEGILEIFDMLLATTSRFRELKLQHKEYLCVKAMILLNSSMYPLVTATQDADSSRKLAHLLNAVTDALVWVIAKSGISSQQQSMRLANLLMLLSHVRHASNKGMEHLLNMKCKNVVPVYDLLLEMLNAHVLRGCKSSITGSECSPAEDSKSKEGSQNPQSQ
Chain of Thyrotropin receptor (Homo sapiens) (P16473 whole entry, looked up): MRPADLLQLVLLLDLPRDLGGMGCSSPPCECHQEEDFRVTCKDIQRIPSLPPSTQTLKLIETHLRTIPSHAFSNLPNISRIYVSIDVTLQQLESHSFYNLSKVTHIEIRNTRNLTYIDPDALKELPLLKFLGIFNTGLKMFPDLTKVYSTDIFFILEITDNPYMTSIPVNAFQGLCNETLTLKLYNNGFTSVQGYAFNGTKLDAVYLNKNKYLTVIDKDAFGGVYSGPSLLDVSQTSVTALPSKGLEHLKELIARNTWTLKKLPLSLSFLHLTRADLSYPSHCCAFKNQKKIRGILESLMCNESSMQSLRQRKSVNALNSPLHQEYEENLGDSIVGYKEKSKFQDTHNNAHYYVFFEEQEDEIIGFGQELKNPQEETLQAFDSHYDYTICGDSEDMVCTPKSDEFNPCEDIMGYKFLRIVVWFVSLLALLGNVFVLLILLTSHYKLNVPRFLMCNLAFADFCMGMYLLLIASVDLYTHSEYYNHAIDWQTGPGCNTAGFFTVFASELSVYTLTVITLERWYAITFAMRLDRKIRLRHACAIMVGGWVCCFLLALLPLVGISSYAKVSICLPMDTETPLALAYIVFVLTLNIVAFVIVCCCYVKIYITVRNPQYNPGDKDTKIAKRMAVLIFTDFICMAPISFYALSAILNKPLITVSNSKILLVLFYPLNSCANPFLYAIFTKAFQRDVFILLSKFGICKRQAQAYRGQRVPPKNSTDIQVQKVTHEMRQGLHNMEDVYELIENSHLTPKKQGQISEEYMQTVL

C/C=C(\C)C(=O)OCc1ccccc1
inactive: Potency [1] | Potency [2] | Potency [3] | Potency [4] | Potency [5] | Potency [6] | Potency [7] | Potency [8] | Potency [9] | Potency [10] | Potency [11] | Potency [12] | Potency [13] | outcome [14] | Potency [15]

O=Cc1cc(O)ccc1Br
inactive: Potency [1] | Potency [2] | Potency [16] | Potency [4] | Potency [6] | Potency [7] | Potency [8] | Potency [9] | Potency [11] | Potency [12] | Potency [13] | Potency [17] | outcome [14] | Potency [15]

CN(C/C=C/C#CC(C)(C)C)Cc1cccc2ccccc12
active: Potency [12] 26.6 µM
inactive: Potency [1] | Potency [2] | Potency [18] | Potency [3] | Potency [4] | Potency [6] | Potency [7] | Potency [8] | Potency [11] | outcome [14] | Potency [15]

COc1cccc(N)c1
inactive: Potency [1] | Potency [2] | Potency [3] | Potency [4] | Potency [5] | Potency [6] | Potency [7] | Potency [8] | Potency [11] | Potency [13] | outcome [14] | Potency [15]

Cc1c(C)c2c(c(C)c1OC(=O)CCC(=O)O)CC[C@@](C)(CCC[C@H](C)CCC[C@H](C)CCCC(C)C)O2
active: Potency [11] 27.6 µM | Potency [12] 1.95 µM
inactive: Potency [1] | Potency [2] | Potency [18] | Potency [3] | Potency [4] | Potency [5] | Potency [6] | Potency [7] | Potency [8] | outcome [14] | Potency [15]

CO[Si](CCCNc1ccccc1)(OC)OC
inactive: Potency [1] | Potency [2] | Potency [3] | Potency [4] | Potency [5] | Potency [6] | Potency [7] | Potency [8] | Potency [11] | Potency [12] | Potency [13] | outcome [14] | Potency [15]

O=C(Nc1cccc(Cl)c1)OCC#CCCl
active: Potency [1] 61.1 µM | Potency [2] 61.1 µM | Potency [5] 27.3 µM | Potency [6] 24.3 µM | Potency [8] 5.45 µM | Potency [11] 54.5 µM | Potency [12] 54.5 µM
inactive: Potency [3] | Potency [4] | Potency [7] | Potency [17] | outcome [14] | Potency [15]

Oc1cccc2cc3cccc(O)c3c(O)c12
inactive: Potency [1] | Potency [2] | Potency [3] | Potency [4] | Potency [5] | Potency [6] | Potency [7] | Potency [8] | Potency [12] | Potency [13] | outcome [14] | Potency [15]

O=c1cc(-c2ccc(O)cc2)oc2cc(O)cc(O)c12
active: Potency [3] 8.75 µM and 17.2 µM | Potency [5] 61.9 µM and 38.6 µM | Potency [6] 48.6 µM
inactive: Potency [1] | Potency [2] | Potency [4] | Potency [7] | Potency [12] | Potency [13] | outcome [14] | Potency [15]
inactive and 30.6 µM (active): Potency [8]

Nc1c(Cl)cc(Cl)cc1Cl
inactive: Potency [1] | Potency [2] | Potency [3] | Potency [4] | Potency [5] | Potency [6] | Potency [7] | Potency [8] | Potency [11] | Potency [12] | Potency [13] | outcome [14] | Potency [15]

Clc1ccc2n[nH]nc2c1
inactive: Potency [1] | Potency [2] | Potency [3] | Potency [4] | Potency [5] | Potency [6] | Potency [7] | Potency [8] | Potency [11] | Potency [12] | Potency [13] | outcome [14] | Potency [15]

CCCCCCCC[N+](CCCCCCCC)(CCCCCCCC)CCCCCCCC
active: Potency [1] 61 µM | Potency [2] 9.67 µM | Potency [16] 2.16 µM | Potency [4] 61 µM | Potency [6] 27.3 µM | Potency [8] 0.768 µM | Potency [11] 17.2 µM | Potency [12] 30.6 µM | Potency [13] 21.6 µM | Potency [15] 61 µM
inactive: Potency [3] | Potency [7] | Potency [17] | outcome [14]

O=C1c2ccccc2Cc2ccccc21
inactive: Potency [1] | Potency [2] | Potency [16] | Potency [4] | Potency [7] | Potency [8] | Potency [9] | Potency [11] | Potency [12] | Potency [13] | outcome [14] | Potency [15]
active: Potency [3] 6.16 µM

CCCC(C)c1ccccc1O (centres undefined)
inactive: Potency [1] | Potency [2] | Potency [16] | Potency [3] | Potency [4] | Potency [7] | Potency [9] | Potency [10] | Potency [11] | Potency [12] | Potency [13] | outcome [14] | Potency [15]

CCC(N)(CO)CO
inactive: Potency [1] | Potency [2] | Potency [16] | Potency [3] | Potency [4] | Potency [6] | Potency [7] | Potency [9] | Potency [10] | Potency [11] | Potency [12] | Potency [13] | Potency [17]

CC(NN)c1ccccc1 (centres undefined)
inactive: activity change, negative = cytotoxicity [1] 6.27% [at 19 µM] | viability change, negative = cytotoxic [2] -1.49% [at 19 µM] | Potency [18] | activity change, negative = inhibition [3] 0.741% [at 19 µM] | activity change, negative = cytotoxicity [4] 0.995% [at 19 µM] | viability change, negative = cytotoxic [5] 2.68% [at 19 µM] | Potency [6] | activity change [7] 1.23% [at 18.9 µM, stronger effect = higher value] | activity change, negative = inhibition [8] 19.3% [at 19 µM] | activity change, negative = cytotoxicity [11] -0.324% [at 19 µM] | activity change, negative = cytotoxicity [12] -2.17% [at 19 µM] | activity change, negative = cytotoxicity [13] 1.73% [at 19 µM] | cAMP activity change [14] 0.522% [at 18.9 µM] | activity change, negative = inhibition [15] -2.3% [at 19 µM]

Cc1cccc(S(=O)(=O)O)c1C
inactive: Potency [1] | Potency [2] | Potency [16] | Potency [3] | Potency [4] | Potency [6] | Potency [7] | Potency [9] | Potency [10] | Potency [11] | Potency [12] | Potency [13] | Potency [17] | outcome [14] | Potency [15]
